Measurements reported in the supplement of paper PMC5662767.
Structures can show the parent of a compound that is named as a salt.

Test system: Drosophila S2 cl14 SmoIP sensor cells
Assay: normalized SmoIP GFP fluorescence (untreated unstimulated = 0%, untreated Hh-stimulated = 100%); higher = more Smo activation sensor fluorescence
Conditions: compound concentration: 2 uM, 24 h
[1] = stimulation: Hh conditioned medium (+Hh)
[2] = stimulation: mock conditioned medium (-Hh)
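Further: flow cytometry read-out as median GFP intensity of gated cells, compounds added 30 min before Hh-conditioned or mock medium, mock-treated cells serving as unstimulated baseline.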

SMILES: CNC(=O)c1nn(C)c2c1C(C)(C)Cc1cnc(Nc3ccc(N4CCN(C)CC4)cc3)nc1-2
- normalized SmoIP GFP fluorescence [1]: 107%
- normalized SmoIP GFP fluorescence [2]: -11.7%

SMILES: Oc1c2ccccc2c2c3c(cccc13)N=N2
- normalized SmoIP GFP fluorescence [1]: 121%
- normalized SmoIP GFP fluorescence [2]: 66%

SMILES: CO[C@@H](C(=O)N1Cc2[nH]nc(NC(=O)c3ccc(N4CCN(C)CC4)cc3)c2C1)c1ccccc1
- normalized SmoIP GFP fluorescence [1]: 122%
- normalized SmoIP GFP fluorescence [2]: 12.4%

SMILES: CCCOc1ccc(C(=O)OCCN(CC)CC)cc1N [proparacaine-hcl]
- normalized SmoIP GFP fluorescence [1]: 111%
- normalized SmoIP GFP fluorescence [2]: -2.48%

SMILES: CCS(=O)(=O)c1cccc(-c2cc(C(=O)NC3CCN(C)CC3)c(C)c3[nH]c4ncc(C)cc4c23)c1
- normalized SmoIP GFP fluorescence [1]: 103%
- normalized SmoIP GFP fluorescence [2]: -25.2%

SMILES: CC1(C)Cc2c(-c3ccccc3)c(-c3ccc(Cl)cc3)c(CC(=O)O)n2C1 [licofelone]
- normalized SmoIP GFP fluorescence [1]: 121%
- normalized SmoIP GFP fluorescence [2]: -11.2%

SMILES: O=C(O)c1ccc(Nc2ncc3c(n2)-c2ccc(Cl)cc2C(c2c(F)cccc2F)=NC3)cc1
- normalized SmoIP GFP fluorescence [1]: 271%
- normalized SmoIP GFP fluorescence [2]: 46.7%

SMILES: CCC(CC)CC1(C(=O)Nc2ccccc2SC(=O)C(C)C)CCCCC1 [dalcetrapib-jtt-705]
- normalized SmoIP GFP fluorescence [1]: 137%
- normalized SmoIP GFP fluorescence [2]: -10.6%

SMILES: OCCOCCN1CCN(C2=Nc3ccccc3Sc3ccccc32)CC1 [Quetiapine-fumarate(Seroquel)]
- normalized SmoIP GFP fluorescence [1]: 106%
- normalized SmoIP GFP fluorescence [2]: -9.58%

SMILES: COc1cc(N2CCC(N3CCN(C)CC3)CC2)ccc1Nc1ncc(Cl)c(Nc2ccccc2S(=O)(=O)C(C)C)n1
- normalized SmoIP GFP fluorescence [1]: 109%
- normalized SmoIP GFP fluorescence [2]: 10.2%

SMILES: Nc1nc(N)c2nc(-c3ccccc3)c(N)nc2n1 [triamterene]
- normalized SmoIP GFP fluorescence [1]: 104%
- normalized SmoIP GFP fluorescence [2]: -6.06%

SMILES: Cn1cc(C2=C(c3ccc(Cl)cc3Cl)C(=O)NC2=O)c2ccccc21
- normalized SmoIP GFP fluorescence [1]: 115%
- normalized SmoIP GFP fluorescence [2]: 16.5%

SMILES: CCCC(=O)Nc1ccc(OCC(O)CNC(C)C)c(C(C)=O)c1 (stereo unspecified) [acebutolol-hcl]
- normalized SmoIP GFP fluorescence [1]: 106%
- normalized SmoIP GFP fluorescence [2]: -3.5%

SMILES: CCc1c(O)cc(O)c(C(=O)c2ccc(OCCN3CCOCC3)c(OC)c2)c1CC(=O)N(CCOC)CCOC
- normalized SmoIP GFP fluorescence [1]: 121%
- normalized SmoIP GFP fluorescence [2]: -12.4%

SMILES: CN1C(=O)C(Cc2c[nH]c3ccccc23)NC1=S (stereo unspecified) [necrostatin-1]
- normalized SmoIP GFP fluorescence [1]: 134%
- normalized SmoIP GFP fluorescence [2]: -16.1%

SMILES: COc1ccc(C2CNC(=O)C2)cc1OC1CCCC1 (stereo unspecified) [Rolipram]
- normalized SmoIP GFP fluorescence [1]: 92.5%
- normalized SmoIP GFP fluorescence [2]: -1.88%

SMILES: CC(C)C[C@H](NC(=O)CNC(=O)c1cc(Cl)ccc1Cl)B1OC(=O)C(CC(=O)O)(CC(=O)O)O1
- normalized SmoIP GFP fluorescence [1]: 157%
- normalized SmoIP GFP fluorescence [2]: 31%

SMILES: CCCCc1nc2cc(/C=C/C(=O)NO)ccc2n1CCN(CC)CC
- normalized SmoIP GFP fluorescence [1]: 208%
- normalized SmoIP GFP fluorescence [2]: 34.2%

SMILES: CC(C)N(CCC(=O)c1ccc2ccccc2c1)Cc1ccccc1
- normalized SmoIP GFP fluorescence [1]: 119%
- normalized SmoIP GFP fluorescence [2]: -19%

SMILES: CCCC(C)NC(=O)c1ccc(Cl)c(Cl)c1 (stereo unspecified)
- normalized SmoIP GFP fluorescence [1]: 95.2%
- normalized SmoIP GFP fluorescence [2]: -4.7%

SMILES: CC(=O)OCC(=O)NCCCOc1cccc(CN2CCCCC2)c1 [roxatidine-acetate-hcl]
- normalized SmoIP GFP fluorescence [1]: 142%
- normalized SmoIP GFP fluorescence [2]: -6.97%

SMILES: CN(C)C(=O)Nc1cccc(-c2ccc(N(C)C)cc2)c1 [atglistatin]
- normalized SmoIP GFP fluorescence [1]: 130%
- normalized SmoIP GFP fluorescence [2]: 18.1%

SMILES: COc1ccc([C@@H]2CC(=O)c3c(O)cc(O)cc3O2)cc1O [Hesperetin]
- normalized SmoIP GFP fluorescence [1]: 111%
- normalized SmoIP GFP fluorescence [2]: -18.9%

SMILES: Cc1cn(-c2cc(NC(=O)c3ccc(C)c(Nc4nccc(-c5cccnc5)n4)c3)cc(C(F)(F)F)c2)cn1 [Nilotinib]
- normalized SmoIP GFP fluorescence [1]: 104%
- normalized SmoIP GFP fluorescence [2]: -4.47%

SMILES: NC(=O)c1cnc(N[C@@H]2CCCC[C@@H]2N)nc1Nc1cccc(-n2nccn2)c1
- normalized SmoIP GFP fluorescence [1]: 166%
- normalized SmoIP GFP fluorescence [2]: 24.4%

SMILES: O=C(/C=C/c1ccc(O)c(O)c1)c1ccc(O)cc1O [butein]
- normalized SmoIP GFP fluorescence [1]: 77.1%
- normalized SmoIP GFP fluorescence [2]: 3.58%

SMILES: CCN1CCN(c2ccc(Nc3cc(N(C)C(=O)Nc4c(Cl)c(OC)cc(OC)c4Cl)ncn3)cc2)CC1
- normalized SmoIP GFP fluorescence [1]: 111%
- normalized SmoIP GFP fluorescence [2]: -12.7%

SMILES: COC(=O)C1=C(C)NC(C)=C(C(=O)OC(C)C)C1c1cccc2nonc12 (stereo unspecified) [Isradipine(Dynacirc)]
- normalized SmoIP GFP fluorescence [1]: 112%
- normalized SmoIP GFP fluorescence [2]: 3.72%
